From PubChem BioAssay (NCI)
Several values for one entry are separate records, joined by “and”; a condition that tells them apart may be missing. Equal values may be shown once. The panel holds about 83,000 compounds, 20% with a hit somewhere; the sample as a whole holds those more often.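 A percent growth of 40 corresponds to 60% growth inhibition; 0 means no net growth; -100 means all cells died. Active threshold: below 10.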 Activity calls are given as the source filed them.

What follows are molecules tested on HL-60(TB) leukemia (assay: NCI-60 one-dose screen, 48 h (100 = growth as untreated, 0 = no growth, -100 = all killed)). Settings: 10 µM unless noted.

Row | SMILES | growth
1 | CS(=O)(=O)c1ccc(C(=O)N/N=C/c2ccccc2O)cc1 | 6.35% (active)
2 | S=c1ccc2ccccc2[nH]1 | 85.3% (inactive) and 97.6% (inactive)
3 | O=C(Nc1ccc(OS(=O)(=O)Cc2ccccc2)cc1)C12CC3CC(CC(C3)C1)C2 | 60.5% (inactive)
4 | COC(=O)CCCNC(=O)C(=O)c1c(O)c(O)c(C(C)C)c2cc(C)c(-c3c(C)cc4c(C(C)C)c(O)c(O)c(C(=O)C(=O)NCCCC(=O)OC)c4c3O)c(O)c12 | 11.3% (inactive)
5 | O=c1[nH]cnc2c1ncn2C1OC(CO)C(O)C1O (configuration not stated) | 97.1% (inactive) and 89.3% (inactive) and 101% (inactive)
6 | Nc1nc2c(nnn2Cc2ccc(Cl)c(Cl)c2)c(=O)[nH]1 | 95% (inactive)
7 | C[C@H](C(=O)N[C@@H](Cc1ccc(-c2ccccc2)cc1)C(=O)NC1CC(C)(C)N(C)C(C)(C)C1)c1ccc(-c2ccccc2)c(F)c1 | -61.2% (active)
8 | C#CCN(C)Cc1ccccc1 | 101% (inactive) and 96.4% (inactive)
9 | COc1ccc(-c2nsc3c2NC(=O)CC3c2ccc(Cl)cc2)cc1 (configuration not stated) | 80.1% (inactive)
10 | CC(C)n1cnc2c(=S)nc[nH]c21 | 141% (inactive)
11 | CC(C)(C)[Si](C)(C)OC1[C@@H](O[Si](C)(C)C(C)(C)C)[C@@H](CNC(=O)NC(=O)C(F)(F)F)O[C@H]1n1cnc2c(NC(=O)Nc3ccccc3)ncnc21 (some centres not stated) | -52.6% (active)
12 | COc1ccc(/C(=C/c2cc(OC)c(OC)cc2[N+](=O)[O-])C(=O)O)cc1 | 98.5% (inactive)
